Measured values taken from the supplement of paper PMC7866885, “A novel bicyclic 2,4-diaminopyrimidine inhibitor of Streptococcus suis dihydrofolate reductase” (PeerJ, 2021).
± gives the standard deviation.

Legend:
[1] = test system: Streptococcus suis HE06; experiment: percent growth relative to DMSO control; higher = less growth inhibition; settings: 10 µM; incubation time 18 h
Description: (§1)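 CLSI broth microdilution: 5x10^4 CFU of Streptococcus suis (strain P1/7 or HE06) incubated with 10 µM Pathogen Box compound in cation-adjusted Mueller Hinton broth, 37 °C, 5% CO2, 18 h. Growth read as OD600 and expressed as percent of the DMSO-treated control (100%); mean ± SD of three independent experiments.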

[2] = test system: Streptococcus suis P1/7; experiment: as above; settings: 10 µM; incubation time 18 h
Description: as §1

Structure (SMILES)	percent growth [1]	percent growth [2]
Cc1nn2c(O)c3c(nc2c1-c1ccc(F)cc1)CCCC3	63.3 ± 22%	45.5 ± 21%
COc1ccc(Nc2ccccc2NC(=O)c2ccc(O)nc2)cc1	86.7 ± 11%	99.1 ± 41%
CC(C)(C)CN1C(=O)C(c2ccccc2)(c2ccccc2)N=C1N	46.1 ± 39%	49.6 ± 44%
Cc1ccccc1C(=O)N1N=C(Nc2ccccc2)SC1(C)C	104 ± 8.3%	80.9 ± 23%
Cc1ccc(S(=O)(=O)Nc2ccc(CN3CCN(C(=O)c4cccc(C#N)c4)CC3)cc2)cc1	104 ± 9.6%	114 ± 40%
COc1ccc(C2(C(=O)Nc3ccc(Br)cc3)CCCC2)cc1	120 ± 25%	92.5 ± 15%
CC(C)(CN)c1nc(-c2ccc(Cl)c(O)c2)c(-c2ccnc(N)n2)[nH]1	90.9 ± 6.5%	79.2 ± 20%
O=C1Nc2ccc(Br)cc2C12NCCc1c2[nH]c2ccccc12 (stereo not given)	94.7 ± 15%	112 ± 38%
C[C@H](c1ccc2c(c1)CCCC2)N(C)c1ncc2c(N)nc(N)nc2n1	84.7 ± 9.1%	76.6 ± 18%
Nc1ncnc2[nH]nc(Cc3cccc4ccccc34)c12	104 ± 35%	66.1 ± 20%
O=C(C(Cc1c[nH]c2ccccc12)NS(=O)(=O)c1ccc(Cl)cc1)N1CCCCC1 (stereo not given)	89.3 ± 4.7%	120 ± 43%
O=C(NCCc1c[nH]c2ccccc12)c1cc2ccccc2oc1=O	104 ± 6%	74.1 ± 8.7%
Cc1ccc2oc(-c3cc(NC(=O)Cc4ccccc4)ccc3Cl)nc2c1	93.1 ± 13%	78.5 ± 4%
CC(=O)NC[C@@H]1CN(c2ccc(N3CCOCC3)c(F)c2)C(=O)O1	3.9 ± 5.2%	3.05 ± 1.6%
COc1cccn2c(C(=O)N3CCCCC3)c(C(F)(F)F)nc12	111 ± 22%	87 ± 21%
Cc1ccc2nc(Cl)c(CNCc3cccs3)cc2c1	93.6 ± 9.5%	100 ± 21%
CCc1ccc([C@@H]2C[C@H](C(F)(F)F)n3ncc(C(=O)NCc4ccc(OC)cc4)c3N2)cc1	92.3 ± 12%	75.4 ± 5.3%
O=C(Nc1cccnc1)c1c(O)c2cccc3c2n(c1=O)CC3	78.3 ± 3.7%	89.7 ± 27%
Nc1cccnc1Nc1ccc(Cl)cc1	94.6 ± 4.4%	101 ± 40%
O=C(Nc1ccccc1)c1ccc(-c2cc3ccncc3cc2OC2CCNCC2)s1	85.8 ± 20%	72.3 ± 8.4%

Structure (SMILES)	percent growth [1]	percent growth [2]
O=C(NC1CCN(c2ccnc3ccccc23)C1)c1cccc(C(F)(F)F)c1 (stereo not given)	106 ± 30%	81.5 ± 25%
CN(C)CCNC(=O)N1CCCN(c2ncnc3cc(-c4ccccc4)sc23)CC1	92.9 ± 31%	72.1 ± 3.5%
c1ccc(Oc2ccc(-c3cc(N4CCOCC4)[nH]n3)cc2)cc1	81.2 ± 21%	61.7 ± 32%
C[C@]1(O)C[C@@H](c2nc(-c3ccc4ccc(-c5ccccc5)nc4c3)c3c(N)nccn32)C1	81.6 ± 9.1%	97 ± 18%
COc1ccc2nccc(NC(=O)C3CCN(CCc4ccc(Cl)cc4)CC3)c2n1	74.3 ± 59%	28.6 ± 47%
Cc1cc2ccccc2n1CC(=O)N1CC(C(=O)N2CCCCC2)Oc2ccccc21 (stereo not given)	71.6 ± 13%	102 ± 19%
Cc1cc(Nc2ccc(C(F)(F)F)cc2)n2ccnc2n1	113 ± 12%	97.6 ± 41%
Nc1ncc(Br)cc1-c1nc2cc(Cl)cnc2[nH]1	92.2 ± 8.1%	100 ± 9.8%
COc1cc(C2=NCCN2)ccc1-c1cn(-c2cccc(C3=NCCN3)c2)nn1	82.9 ± 23%	73 ± 4.1%
NS(=O)(=O)c1cncc(-c2ccc3nccc(-c4cn[nH]c4)c3n2)c1	102 ± 33%	77.6 ± 23%
NCCCC(N)(C(=O)O)C(F)F (stereo not given)	84.8 ± 12%	90.1 ± 16%
NC(=O)c1cc(Br)ccc1OCCOc1ccccc1	85.2 ± 9.9%	73.4 ± 29%
CC(=O)Oc1ccccc1C(=O)Nc1ncc([N+](=O)[O-])s1	42.5 ± 18%	35.5 ± 5.8%
CC(C)(C)n1nc(Cc2ccc(F)c(Cl)c2)c2c(N)ncnc21	91.5 ± 3.1%	105 ± 51%
O=C(NC1CC1)c1ccc(N2CCC(Cc3ccccc3)CC2)nc1	91.7 ± 9.1%	108 ± 16%
COc1ccc(S(=O)(=O)Nc2ccc(CN3CCN(C(=O)c4cccc(C#N)c4)CC3)cc2)cc1	103 ± 16%	118 ± 47%
Cc1ccc2[nH]c3c(NCCN(C)C)ncnc3c2c1	96.1 ± 12%	172 ± 110%
CCOc1ccc(-c2nc(CNCCc3ccc(F)cc3)cs2)cc1	97.3 ± 4.6%	29.5 ± 51%
Cc1ccc(C(=O)Nc2ccc(S(=O)(=O)O)c3cc(S(=O)(=O)O)cc(S(=O)(=O)O)c23)cc1NC(=O)c1cccc(NC(=O)Nc2cccc(C(=O)Nc3cc(C(=O)Nc4ccc(S(=O)(=O)O)c5cc(S(=O)(=O)O)cc(S(=O)(=O)O)c45)ccc3C)c2)c1	78.7 ± 8.8%	85.9 ± 15%
CCC(C)NC(=O)c1ccc(NC(=O)C2(c3ccccc3)CCCC2)cc1 (stereo not given)	105 ± 27%	78.1 ± 25%
